Assay outcomes deposited in PubChem BioAssay by National Center for Advancing Translational Sciences (NCATS).
AmpC no deterg – AmpC beta-lactamase inhibition without detergent | P00811 | AmpC nitrocefin hydrolysis, absorbance 480 nm, 0.0001% Triton | Potency, µM (top dose mostly 57.1 µM), actives largely listed as inhibitors | 0.52% of 330,000 active | AID 485341; also: nearly all actives have a fitted effect of over 20% in size
Target sequence (P00811 whole entry, looked up): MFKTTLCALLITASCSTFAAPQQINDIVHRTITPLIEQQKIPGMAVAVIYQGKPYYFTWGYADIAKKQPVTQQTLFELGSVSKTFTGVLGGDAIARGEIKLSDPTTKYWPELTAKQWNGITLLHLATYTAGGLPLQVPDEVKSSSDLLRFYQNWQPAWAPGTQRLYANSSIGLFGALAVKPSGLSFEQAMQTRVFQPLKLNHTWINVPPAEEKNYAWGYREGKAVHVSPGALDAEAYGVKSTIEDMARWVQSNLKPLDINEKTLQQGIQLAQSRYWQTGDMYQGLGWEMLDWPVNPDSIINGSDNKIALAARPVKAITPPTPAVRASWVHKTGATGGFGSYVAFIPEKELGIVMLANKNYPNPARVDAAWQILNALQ
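AmpC (5.3 nM in the dispensed reagent) in 20 mM phosphate pH 7.0 with 0.01% (detergent screen) or 0.0001% Triton X-100 was preincubated with compounds for 15 min at room temperature. Nitrocefin was then added from an 800 uM solution, and hydrolysis was followed at 480 nm.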
AMA1 RON2 block – AMA1-RON2 (P. falciparum) interaction inhibition. AID 720542. AlphaScreen AMA1-biotinylated RON2 peptide binding. 0.2% of 360,000 active. Potency, µM (top dose mostly 58.2 µM), hits mostly inhibitors; also: nearly all actives have a fitted effect of over 45% in size
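AMA1 (3D7) with his tag at 25 nM final met compounds first, then biotinylated RON2 peptide at 25 nM; detection used donor plus acceptor beads, 10 µg/mL apiece, read by AlphaScreen after 30 min at room temperature.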
AmpC detergent – AmpC beta-lactamase inhibition with detergent present; P00811; AmpC hydrolysis of nitrocefin, absorbance 480 nm, 0.01% Triton; Potency, µM (titrated, usually from 114 µM), most hits filed as inhibitors; 0.041% of 370,000 active; AID 485294; also: nearly all actives have a fitted effect of over 25% in size
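AmpC (5.3 nM in the dispensed reagent) in 20 mM phosphate pH 7.0 with 0.01% (detergent screen) or 0.0001% Triton X-100 was preincubated with compounds for 15 min at room temperature. Nitrocefin was then added from an 800 uM solution, and hydrolysis was followed at 480 nm.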
Cycloheximide cs – counter-screen hit for Shiga toxin inhibitors, cycloheximide. cell reporter, cycloheximide protein synthesis inhibition counterscreen. max response, %. 12% of 300,000 active. AID 2314; in the data active = max response mostly above about 13%, no sharp cut-off; inactive = mostly below about 14%; also: read at 38.3 µM for the half of the compounds with a filed dose
SARS PLpro yeast – blocks SARS-CoV papain-like protease in a yeast assay; S. cerevisiae expressing SARS-CoV PLpro, growth rescue; Potency, µM (top dose mostly 32.9 µM), usual class: activators; 0.19% of 330,000 active; calls by dose curve; also: nearly all actives have a fitted effect of over 55% in size
Shiga toxin inh – blocks Shiga toxin action in Vero cells | Vero cells, Shiga toxin protein synthesis inhibition reporter | inhibition, % at 38.7 µM | 9.2% of 290,000 active; in the data active = inhibition mostly above about 28%, no sharp cut-off; inactive = mostly below about 43%
A number is an active result; i = inactive; ? = inconclusive; nt = not tested or not shown; + = active, no number. The full list was thinned out, with hits kept by preference. Unless noted, calls follow the shape of the dose curve; as a rule, active = well fitted curve in the direction sought with a large enough effect; inconclusive = small, poorly fitted or top-dose-only effect, or another doubt; inactive = no such curve, though single readings can be large; an effect the other way counts as inactive or inconclusive.

SMILES	AmpC no deterg	AMA1 RON2 block	AmpC detergent	Cycloheximide cs	SARS PLpro yeast	Shiga toxin inh
O=C(CSc1nnc(-c2ccccc2F)o1)N1CCCC1	i	i	i	26.3	i	85.7
COc1cc(OC)c(OC)cc1/C=N/NC(=S)NCCN1CCOCC1	i	i	i	i	i	i
COC(c1ccccc1)c1nnc(CCC(=O)NCc2ccc3ncccc3c2)o1 (stereo not given)	i	i	i	i	i	i
O=C(NNC(=S)Nc1ccc(Cl)cc1)c1ccccc1	i	i	i	27	i	57
Cc1ccc(-c2[nH]ncc2C(=O)c2ccc(Br)cc2)c(O)c1	i	i	i	11	i	i
CN(C(=O)c1ccoc1)c1ccc2ccccc2c1	i	i	i	i	i	i
COc1ccccc1CNC(=O)CCC(=O)N1CCOc2ccc(Cl)cc21	i	i	i	i	i	i
CC[C@@]1(c2cccc(C)c2)C(=O)N(C(=O)OC)N1C(=O)OC	i	i	i	i	i	i
CS(=O)(=O)N1CCC2(CC1)OCCN2S(=O)(=O)c1ccccc1	i	i	i	nt	i	nt
COc1ccc(NC(=O)C(NC(=O)c2ccc(C)cc2)c2ccccc2)cc1 (stereo not given)	i	i	i	24.8	nt	48.9
C/C(N)=C(/C#N)C(=O)CSc1nnc(-c2ccc3c(c2)OCO3)o1	i	i	i	44	i	99
COc1cccc(CNC(=O)Cn2cccc2C(=O)c2ccccc2)c1	nt	nt	i	nt	nt	nt
CC(=O)c1cccc(NC(=O)/C(=C\c2ccco2)NC(=O)c2cccs2)c1	i	i	i	12.9	i	28.6
Cc1ccc(NC(=O)CCNC(=O)c2ccco2)cc1F	i	?	i	12.8	i	i
CC(=O)Nc1cccc(NC(=O)c2ccc(Br)cc2)c1	i	i	i	27.5	i	i
CCC(C)[C@@H](NC(=O)OC(C)(C)C)c1nnc(S(=O)(=O)Cc2cccc(C)c2)o1 (stereo not given in full)	14µM	i	18µM	31	i	77
COc1ccc(C(CCN2CCN(c3ccccc3)CC2)c2c(OC)cc(OC)c3c(-c4ccccc4)cc(=O)oc23)cc1 (stereo not given)	i	?	i	i	i	i
CCOC(=O)N1CCN(C(=O)c2ccccc2NC(=O)c2ccc(Br)cc2)CC1	i	i	i	i	i	i
N=c1oc2cc(O)ccc2cc1C(=O)Nc1ccc(Cl)cc1	i	i	i	42.9	i	114.3
O=C(/C=C/c1ccoc1)c1ccccc1O	i	i	i	44	i	97
CSc1nc2ccc(NC(=O)c3nn(C(C)C)c(=O)c4ccccc34)cc2s1	i	i	?	53	i	102
O=C(c1ccc(COc2ccc(Cl)cc2)cc1)N1CCCCC1	i	i	i	24	i	91
COc1ccc(NC(=O)CSCc2cc(=O)n3c(C)csc3n2)cc1	i	i	i	i	i	i
COc1ccc(/C=C/C(=O)O)cc1	i	i	nt	i	i	i
CN(C)NC1CC(=O)N(c2ccccc2)C1=O (stereo not given)	i	i	i	i	i	i
SMILES	AmpC no deterg	AMA1 RON2 block	AmpC detergent	Cycloheximide cs	SARS PLpro yeast	Shiga toxin inh
CSc1nncc(-c2ccc(F)c(F)c2)n1	i	i	i	i	i	i
Cc1ccc(-n2ncc3c(N4CCCC(C)C4)ncnc32)c(C)c1 (stereo not given)	i	i	i	64.9	i	82.6
O=C1NC2(C=Cc3c(ccc4ccccc34)O2)Oc2ccccc21 (stereo not given)	i	i	i	31	i	84
CC(C)=CCc1c(O)cc(O)c2c(=O)c(O[C@@H]3O[C@@H](C)[C@H](O)[C@@H](O)[C@H]3O)c(-c3ccc(O)cc3)oc12	nt	i	nt	nt	nt	nt
O=C(NNc1nc2c(F)cc(F)cc2s1)c1ccccc1	i	i	i	i	i	i
Cc1ccc(NC(=O)CN2CCc3ccccc3C2)cc1F	i	i	i	i	i	i
O=C(NCC1CCCCC1)c1ccc(F)cc1Cl	i	i	i	57	i	89
Cc1sc(NC(=O)c2ccccc2F)c(CN2CCCCC2C)c1C (stereo not given)	i	i	?	71	i	61
O=C(Nc1ccc(Cl)cc1)N1CCC(CN2CCCCCC2)CC1	nt	nt	i	nt	nt	nt
O=C(Nc1ccc(F)cc1)c1ccc2nsnc2c1	i	i	i	45.7	i	64.3
Cc1nc2oc3ccc(Cl)cc3c(=O)c2cc1C(=O)O	i	i	i	i	i	i
Nc1cc(-c2ccc(Br)cc2)nc2cc(-c3ccccc3)nn12	i	i	i	i	i	93
O=C(Cc1c[nH]c2ccccc12)NCc1ccc(Cl)cc1Cl	i	i	i	i	i	45
O=C(Cc1c[nH]c2ccccc12)NCc1ccco1	i	i	i	i	i	i
